Cycloheximide cs – affects cycloheximide protein synthesis inhibition readout, counter-screen | cell reporter, cycloheximide protein synthesis inhibition counterscreen | max response, % | 12% of 300,000 active | AID 2314; in the data active = max response mostly above about 13%, no sharp cut-off; inactive = mostly below about 14%; note: read at 38.3 µM for the half of the compounds with a filed dose; 0% is about no effect
Pf growth 96h – P. falciparum growth inhibition at 96 hours; P. falciparum luciferase reporter growth, 96 h; Potency, µM (doses to about 28.7 µM), for the others: at the highest dose activity change, negative = inhibition, hits mostly inhibitors; 6.9% of 320,000 active; note: potency is the fitted concentration of half-maximal effect; % is set by controls: 0 for no effect and ±100 for the full control effect
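Erythrocytes infected with luciferase-expressing P. falciparum were dispensed at 2% hematocrit and 0.05% parasitemia (final), then incubated with compounds 96 hours at 37 C in 5% CO2. Luminescence after detection reagent addition reported growth.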
Pf growth 48h – inhibits P. falciparum growth in the first generation, 48 h; P. falciparum luciferase growth in erythrocytes, 48 h; AID 504832; 5.9% of 310,000 active; Potency, µM (series often up to 28.7 µM), for the others: top-dose activity change, negative = inhibition, hits mostly inhibitors; note: potency is the fitted concentration of half-maximal effect; % is set by controls: 0 for no effect and ±100 for the full control effect
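Erythrocytes infected with P. falciparum carrying an integrated firefly luciferase reporter (2% hematocrit, 0.1% parasitemia final) were exposed to compounds in RPMI 1640 with 0.5% Albumax at 37 C, 5% CO2. Growth inhibition was scored as reduced luminescence.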
Shiga toxin inh – blocks Shiga toxin action in Vero cells; AID 2315; Vero cells, Shiga toxin protein synthesis inhibition reporter; 9.2% of 290,000 active; inhibition, % at 38.7 µM; in the data active = inhibition mostly above about 28%, no sharp cut-off; inactive = mostly below about 43%; note: 0% is about no effect
HCMV inh – inhibitors of human cytomegalovirus | HFF cells, HCMV-luciferase reporter, 72 h; stronger effect = lower value | activity change, negative = inhibition, % at 57.5 µM | 4.5% of 410,000 active; in the data active = activity change below about -60%; inconclusive = no clear call, values can overlap the other calls; inactive = above about -39%; note: % is set by controls: 0 for no effect and ±100 for the full control effect
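Inhibition of viral replication was scored as loss of reporter luminescence in HFFs infected with HCMV-luciferase (MOI 1 PFU/cell) for 72 h; compounds tested at 2 doses, normalized to buffer and Salinomycin controls.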
HCV inhibitor – HCV inhibition; Huh7.5.1 HCVcc-Cre infection, luciferase reporter, 44 h; Potency, µM (top dose mostly 41.8 µM), inactives show at the highest dose activity change, negative = inhibition, most hits filed as inhibitors; 3.4% of 340,000 active; AID 651820; note: potency is the fitted concentration of half-maximal effect; % is set by controls: 0 for no effect and ±100 for the full control effect
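A cell-based infection assay in which seeded cells (1,000 per well) receive test compound after 4 h, are inoculated with HCVcc-Cre at approximately 0.5 moi, and are incubated 44 h before luminescence detection.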
The depositor's hits bear a star; i = inactive; u = inconclusive; x = no result shown; [ ] = another dose, or the depositor's remark. Compounds with a hit are over-represented: about 21% of the library has one in this group of screens. Unless noted, calls come from the whole dose curve; as a rule, active = well fitted inhibition curve with a large enough effect; inconclusive = small, poorly fitted or top-dose-only effect, or another doubt; inactive = no such curve, though single readings can be large or run the other way.

SMILES	Cycloheximide cs	Pf growth 96h	Pf growth 48h	Shiga toxin inh	HCMV inh	HCV inhibitor
N/C(=N\OC(=O)COc1ccc(Br)cc1)c1ccncc1	-2.8	31.7%	-16.5%	18.8	-21.1	6.0%
CCN1CCN(Cc2ccc(NC(=O)c3cc(NC(=O)c4nccnc4N)cc(OC)c3)cc2C(F)(F)F)CC1	9.0	1.47µM*	1.65µM*	14.8	-1.3	-19.8%[8.37 µM]
Cc1[nH]c(=O)[nH]c(=O)c1/C=N/NC(=O)[C@H](CC(C)C)NC(=O)OC(C)(C)C	-3.8	-28.6%	-13.1%	-4.9	-24.7	0.8%
CN(C)S(=O)(=O)c1cc(NC2CC(=O)N(c3ccc(F)cc3)C2=O)ccc1Cl (stereo not drawn)	5.1	31.2%	-11.2%	8.4	-36.6	21.5%
COc1ccc(C2/C=C\CN(S(=O)(=O)c3ccc(C)cc3)C(C)C(=O)N2Cc2ccc(F)cc2)cc1 (stereo not drawn)	4.6	x	x	-1.5	x	x
O=C(CSc1n[nH]c(-c2ccncc2)n1)Nc1ccccc1Cl	x	3.0%	1.9%	x	-24.1	1.9%
CCOc1oc(-c2ccc(OC)cc2)nc1C(F)(F)F	3.3	12.4%	x	32.0	-22.5	13.1%
O=C(CCNC(=O)OCC1c2ccccc2-c2ccccc21)NOCc1ccccc1	x	x	x	x	-77.0*	-7.9%
CC(=O)N(C)CC#CCN1CCCC(CO)C1 (stereo not drawn)	x	x	x	x	-60.7*	x
COc1ccc(C(=O)CSc2nnn(-c3cccc(NC(C)=O)c3)n2)cc1	51.6*	u	16.1%	72.9*	72.2	-27.5%
Cc1c(C#N)c2ccccc2n1CC(=O)NC(C)c1ccccc1 (stereo not drawn)	-0.6	x	2.94µM*	-8.1	14.9	16.4%
Cc1csc(NC(=O)c2ccc(Cl)cc2[N+](=O)[O-])n1	46.1*	-29.7%	i	127.9*	3.0	1.58µM*
O=C(COc1ccccc1-c1nc(-c2ccccc2)no1)Nc1cccc([N+](=O)[O-])c1	x	x	x	x	12.1	x
CC/C(=N\NC(=O)c1ccc(N(C)C)cc1)c1ccccc1	12.7	57.4%	12.1%	32.8*	-12.1	-8.9%
Cn1nnc(NC(=S)NC(=O)c2cccc3ccccc23)n1	-0.7	13.1µM*	u	-6.1	16.4	5.9%
CCCC[N+]12C3C[C@H](C4[C@H](O)[C@]5(C[C@@H]41)c1ccccc1N(C)[C@@H]35)[C@H](CC)[C@H]2O (stereo partly drawn)	-2.9	u	13.1µM*	-13.3	8.7	-6.1%
Cc1cccc(OCC(=O)N(Cc2ccc(C)o2)C2CCS(=O)(=O)C2)c1 (stereo not drawn)	-2.3	13.0%	12.7%	-6.8	0.0	5.7%
COc1cc2[nH]c(=O)n(CCCCCC(=O)N3CCN(c4ccccc4)CC3)c(=O)c2cc1OC	0.7	30.2%	7.38µM*	-4.6	38.0	u
COC(=O)C1=C(c2ccc(S(C)(=O)=O)cc2)C[C@@H]2CC[C@H]1N2C(=O)NCc1ccc(F)cc1	x	x	x	x	-62.9*	u
CCCC(C)(C)C(=O)Nc1ccc(Cl)cc1	2.1	x	x	-8.9	x	x
O=C(CCCl)Nc1nc2c(s1)CCc1ccccc1-2	9.3	2.08µM*	u	25.0	-15.4	-28.6%
CC(NCc1ccccc1C(F)(F)F)C(O)c1ccccc1 (stereo not drawn)	4.2	-0.8%	8.28µM*	19.8	-30.5	5.5%
O=S(=O)(Nc1ccc(Cl)cn1)c1ccccc1	-4.2	18.7%	-3.7%	-14.4	-6.8	-2.0%
CC(=O)c1cc(NC(=O)c2ccccc2)c(=O)oc1C	5.9	94.2%	u	-13.3	11.0	3.6%
CC(NC(=O)c1cc([N+](=O)[O-])cc([N+](=O)[O-])c1)c1ccc(-n2ccnc2)cc1 (stereo not drawn)	-1.1	0.928µM*	1.47µM*	-10.3	10.4	-6.5%
SMILES	Cycloheximide cs	Pf growth 96h	Pf growth 48h	Shiga toxin inh	HCMV inh	HCV inhibitor
CCC(=O)Nc1ccc(NCc2ccc(-c3ccccc3)cc2)cc1	-2.7	u	-1.1%	0.2	-28.1	5.7%
COC(=O)C1=C(c2cccc(OCc3ccccc3)c2)C[C@@H]2CC[C@H]1N2C(=O)NCCCOC(C)C	x	u	u	x	-1.7	u
CC(C)(C)c1ccc(NC(=O)c2ccc(=O)[nH]n2)cc1	54.0*	421.5%	160.6%	110.9*	-17.2	u
CN(C)C(=O)c1ccc(Nc2cc3c(cn2)cc(-c2cccnc2)n3Cc2ccccc2)cc1	x	x	x	x	-12.9	x
O=C(Nc1ccc2nc3n(c(=O)c2c1)CCCCC3)C(=O)N1CCN(c2ccccc2)CC1	0.6	u	1.31µM*	-3.1	u	-9.0%
NS(=O)(=O)c1ccc(N/C=C\C(=O)c2ccncc2)cc1	7.5	u	38.8%	26.4	-2.9	9.7%
CCC(C)C(NC(=O)C1CCC(C)CC1)C(=O)NC(CCSC)C(=O)OC (stereo not drawn)	-5.5	-26.5%	-6.2%	29.2	1.4	4.4%
CCOc1ccc(Cl)cc1CN1CCOCC1	14.3	13.0%	x	37.1	11.0	7.8%
Cn1c(SCC(=O)NCc2cccs2)nnc1-c1ccc(S(=O)(=O)N2CCCC2)cc1	-4.6	8.28µM*	u	8.6	-16.0	-3.4%
CCN(c1ccccc1)S(=O)(=O)c1ccc(C(=O)N2CCN(c3ccccc3)CC2)cc1	x	x	x	x	4.6	u
CCOc1ccccc1CNC(=O)c1cccc(NC(=O)c2nsc3ccccc23)c1	x	x	x	x	57.9	x
Cc1cc(C)c(NC(=O)C2CCN(c3nc4ccccc4n4cccc34)CC2)c(C)c1	x	x	x	x	31.6	x
Fc1ccccc1Sc1ccccc1CNC1=NCCN1	-1.4	10.4µM*	u	11.6	-61.3*	u
COc1ccc(C(=O)c2ccccc2)cc1	30.6*	u	47.9%	44.8	42.2	10.2%
CCC(=O)Oc1oc(-c2ccccc2)nc1C=Nc1ccc(C)cc1	8.8	40.6%	4.6%	10.2	14.9	-0.9%
COc1cccc(CNC(=O)C(=O)NCCC2CCCCN2S(=O)(=O)c2cccs2)c1 (stereo not drawn)	x	u	u	x	-10.1	-2.7%
CCOc1ccc(-c2nc(CS(=O)(=O)CC(=O)NCc3ccc(F)cc3)c(C)o2)cc1	11.7*	-21.4%	-4.6%	19.9*	3.7	-26.6%
O=C(NCc1ccc2c(c1)OCO2)c1nn(-c2ccccc2)c(=O)c2ccccc12	-1.8	0.738µM*	-25.1%	24.5	u	u
CN(CC#CCN1CCCC1)C(=O)c1cccc(Cl)c1	x	x	x	x	2.9	x
COc1cc(SC)ccc1C(=O)OCC(=O)N1CCCC1	40.3*	58.5%	59.4%	50.2*	-5.8	-8.1%
